# Test results reported in PubChem BioAssay (NCATS).
# Several values for one entry are separate records, joined by “and”; a condition that tells them apart may be missing. Identical values can stand only once. Results filed as inconclusive are left out. Where a call stands in place of a potency, no number is given. Activity calls are given as the source filed them. Unless noted, calls follow the shape of the dose curve; as a rule, active = well fitted curve in the direction sought with a large enough effect; inconclusive = small, poorly fitted or top-dose-only effect, or another doubt; inactive = no such curve, though single readings can be large; an effect the other way counts as inactive or inconclusive.
# What was measured:
# [1] = qHTS assay for small molecule antagonists of retinoid X receptor alpha signaling (AID 588546; active = well fitted inhibition curve with a large enough effect in the signal ratio, with a control signal flat, not every such curve was filed as active; the % refers to the signal ratio;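 also: cells stimulated with 9-cis-retinoic acid as agonist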); details: HEK293T RXRa-UAS-bla, beta-lactamase ratio, antagonist mode; measured here: W530 green channel, cytotoxicity proxy
# Procedure, shortened: (§1)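 Beta-lactamase reporter inhibition, read as CCF4 fluorescence ratio (ex 405, em 460/530 nm) after 2 h at RT. HEK293T UAS-bla cells, 2500/well, were stimulated with 9-cis-RA at 500 or 100 nM final alongside test compound for 18 h at 37 C.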
# [2] = molecular target: Retinoic acid receptor RXR-alpha (Homo sapiens) (UniProt P19793); assay: as above; details: HEK293T RXRa-UAS-bla, beta-lactamase ratio, antagonist mode
# Sequence of Retinoic acid receptor RXR-alpha (Homo sapiens) (P19793 whole entry, looked up): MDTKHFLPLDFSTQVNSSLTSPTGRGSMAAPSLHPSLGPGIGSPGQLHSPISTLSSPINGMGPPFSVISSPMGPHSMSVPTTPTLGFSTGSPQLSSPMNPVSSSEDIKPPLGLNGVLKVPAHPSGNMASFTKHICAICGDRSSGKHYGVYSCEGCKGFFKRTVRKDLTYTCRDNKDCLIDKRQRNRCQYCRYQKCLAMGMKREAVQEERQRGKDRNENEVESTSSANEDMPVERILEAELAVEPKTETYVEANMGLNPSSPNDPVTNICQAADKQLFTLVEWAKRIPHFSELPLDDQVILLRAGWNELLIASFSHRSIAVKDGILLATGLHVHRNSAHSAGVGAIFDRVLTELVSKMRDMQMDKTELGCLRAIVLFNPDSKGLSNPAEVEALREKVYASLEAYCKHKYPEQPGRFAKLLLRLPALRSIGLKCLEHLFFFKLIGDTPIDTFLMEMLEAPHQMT
# Procedure, shortened: as §1
# [3] = molecular target: Thyroid hormone receptor beta (Homo sapiens) (UniProt P10828); assay: qHTS assay for small molecule antagonists of thyroid hormone receptor beta signaling (AID 588547; active = well fitted inhibition curve with a large enough effect in the signal ratio, with a control signal flat, not every such curve was filed as active; the % refers to the signal ratio;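 also: cells stimulated with 0.4 nM T3 agonist during compound exposure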); details: TR-UAS-bla HEK293, beta-lactamase ratio, antagonist mode, 18 h
# Sequence of Thyroid hormone receptor beta (Homo sapiens) (P10828 whole entry, looked up): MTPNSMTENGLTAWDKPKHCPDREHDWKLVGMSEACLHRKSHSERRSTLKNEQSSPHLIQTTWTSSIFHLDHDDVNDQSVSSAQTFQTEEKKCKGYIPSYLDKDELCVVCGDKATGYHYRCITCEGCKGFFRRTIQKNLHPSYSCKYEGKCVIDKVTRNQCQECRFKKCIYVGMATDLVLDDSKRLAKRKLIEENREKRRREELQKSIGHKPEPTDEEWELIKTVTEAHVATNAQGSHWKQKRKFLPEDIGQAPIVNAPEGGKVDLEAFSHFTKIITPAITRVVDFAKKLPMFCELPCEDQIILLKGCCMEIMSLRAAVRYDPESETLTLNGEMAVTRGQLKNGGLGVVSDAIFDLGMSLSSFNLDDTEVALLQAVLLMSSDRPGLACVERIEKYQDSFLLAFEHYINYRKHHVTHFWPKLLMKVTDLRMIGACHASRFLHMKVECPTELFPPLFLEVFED
# Procedure, shortened: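 TR-UAS-bla GripTite HEK293 cells in 2% charcoal/dextran FBS medium were preincubated 4 h at 37 C, given compound (0.59 nM to 92 uM) plus 0.4 nM T3 (final) for 18 h, then CCF4 for 2 h at RT; Hill fit gave IC50.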
# [4] = molecular target: Voltage-gated inwardly rectifying potassium channel KCNH2 (Homo sapiens) (UniProt Q12809); assay: qHTS Assay for Small Molecule Inhibitors of the Human hERG Channel Activity (AID 588834); details: U2OS BacMam hERG, FluxOR thallium flux fluorescence; series mostly up to 46.1 µM;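 also: lower thallium flux fluorescence means stronger hERG block; nearly all actives have a fitted effect of over 50% in size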; also: potency is read from the fitted curve at half-maximal effect
# Sequence of Voltage-gated inwardly rectifying potassium channel KCNH2 (Homo sapiens) (Q12809 whole entry, looked up): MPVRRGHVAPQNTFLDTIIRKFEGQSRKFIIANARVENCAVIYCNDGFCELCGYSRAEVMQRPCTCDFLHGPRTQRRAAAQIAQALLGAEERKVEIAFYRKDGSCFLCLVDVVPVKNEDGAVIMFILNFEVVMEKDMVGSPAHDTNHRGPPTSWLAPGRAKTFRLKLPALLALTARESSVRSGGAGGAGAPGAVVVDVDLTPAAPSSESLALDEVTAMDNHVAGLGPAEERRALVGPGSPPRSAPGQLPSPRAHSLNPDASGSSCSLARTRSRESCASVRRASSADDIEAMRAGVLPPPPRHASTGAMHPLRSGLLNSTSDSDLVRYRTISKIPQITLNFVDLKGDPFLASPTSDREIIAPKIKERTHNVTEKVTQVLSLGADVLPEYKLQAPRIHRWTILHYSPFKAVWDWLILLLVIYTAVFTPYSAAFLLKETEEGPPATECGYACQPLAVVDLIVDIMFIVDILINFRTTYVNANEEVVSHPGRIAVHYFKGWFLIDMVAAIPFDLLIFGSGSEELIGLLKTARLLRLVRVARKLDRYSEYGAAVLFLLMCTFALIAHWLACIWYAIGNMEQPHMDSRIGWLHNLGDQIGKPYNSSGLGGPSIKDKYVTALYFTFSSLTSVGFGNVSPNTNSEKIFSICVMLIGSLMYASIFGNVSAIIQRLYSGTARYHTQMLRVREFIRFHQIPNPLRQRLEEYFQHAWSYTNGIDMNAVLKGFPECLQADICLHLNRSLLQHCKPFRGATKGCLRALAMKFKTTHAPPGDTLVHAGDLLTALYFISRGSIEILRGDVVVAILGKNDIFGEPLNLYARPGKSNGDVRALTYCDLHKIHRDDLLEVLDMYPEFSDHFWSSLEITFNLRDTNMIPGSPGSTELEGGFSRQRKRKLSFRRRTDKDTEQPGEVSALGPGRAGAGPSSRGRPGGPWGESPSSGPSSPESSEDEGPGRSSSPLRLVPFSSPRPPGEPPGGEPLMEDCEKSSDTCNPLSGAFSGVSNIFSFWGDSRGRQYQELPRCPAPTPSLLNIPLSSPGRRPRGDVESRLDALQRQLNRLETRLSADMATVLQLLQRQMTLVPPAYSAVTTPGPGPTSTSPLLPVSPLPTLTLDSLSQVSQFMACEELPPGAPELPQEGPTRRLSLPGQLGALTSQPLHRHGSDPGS
# Procedure, shortened: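 Kinetic FDSS fluorescence; U2OS + hERG BacMam (~100 virus particles/cell); FluxOR Tl+ flux; ~10 min cpd; AC50 (Hill).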
# [5] = molecular target: Luciferin 4-monooxygenase (Photinus pyralis) (UniProt P08659); assay: Biochemical firefly luciferase enzyme assay for NPC (AID 624030);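 also: purified P. pyralis luciferase at 10 nM with luciferin and ATP substrate; nearly all actives have a fitted effect of over 70% in size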; details: purified P. pyralis luciferase, luminescence, 5 min; series mostly up to 58.6 µM
# Sequence of Luciferin 4-monooxygenase (Photinus pyralis) (P08659 whole entry, looked up): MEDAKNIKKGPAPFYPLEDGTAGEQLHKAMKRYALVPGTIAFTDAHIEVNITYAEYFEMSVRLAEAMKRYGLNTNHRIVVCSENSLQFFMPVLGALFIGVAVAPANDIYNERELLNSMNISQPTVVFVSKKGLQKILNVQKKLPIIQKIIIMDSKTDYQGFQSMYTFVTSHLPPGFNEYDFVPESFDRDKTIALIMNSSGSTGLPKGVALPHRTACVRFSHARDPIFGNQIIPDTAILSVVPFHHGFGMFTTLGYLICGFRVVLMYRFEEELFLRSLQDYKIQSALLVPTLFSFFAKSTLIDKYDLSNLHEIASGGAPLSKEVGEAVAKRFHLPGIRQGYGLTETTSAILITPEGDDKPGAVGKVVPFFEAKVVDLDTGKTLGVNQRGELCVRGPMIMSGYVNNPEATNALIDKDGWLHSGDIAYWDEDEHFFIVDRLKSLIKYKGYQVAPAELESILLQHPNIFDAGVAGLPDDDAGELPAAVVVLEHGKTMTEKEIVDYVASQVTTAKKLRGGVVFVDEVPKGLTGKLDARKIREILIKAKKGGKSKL
# Procedure, shortened: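 Counter-screen for direct inhibition of the luciferase enzyme by approved-drug library compounds, run at 10 nM enzyme in 50 mM Tris acetate (final). Luminescence was read within 5 min of enzyme-buffer addition and normalized to PTC124 versus DMSO (0%).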
# [6] = S16 Schwann cell viability assay (CellTiter-Glo assay) (AID 624031); details: S16 rat Schwann cells viability, 24 h; series mostly up to 57.5 µM;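 also: cellular ATP luminescence as a viability measure; nearly all actives have a fitted effect of over 70% in size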
# Procedure, shortened: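 Untransfected S16 rat Schwann cells; compound 24 h, 37 °C/5% CO2; CellTiter-Glo ATP luminescence. % activity vs no-cell wells and DMSO controls (0%); concentration-effect curves classed by r2, response magnitude, activity.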
# [7] = S16 Schwann cell PMP22 intronic element firefly luciferase assay (AID 624032); details: S16 rat Schwann cells, PMP22 element FLuc, 24 h; series mostly up to 57.5 µM; also: nearly all actives have a fitted effect of over 30% in size; also: potency is read from the fitted curve at half-maximal effect
# Procedure, shortened: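 Rat S16 Schwann cells stably carrying a PMP22 intronic element-driven Fluc reporter were seeded overnight, then exposed to compounds for 24 h at 37 °C. Luminescence was normalized to PTC124 (positive control) and DMSO (0% activity).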
# [8] = molecular target: Glutaminase kidney isoform, mitochondrial (Homo sapiens) (UniProt O94925); assay: qHTS for Inhibitors of Glutaminase (GLS): LOPAC Validation (AID 624146); details: glutaminase enzyme activity inhibition; series mostly up to 46.1 µM; also: nearly all actives have a fitted effect of over 60% in size; also: potency is read from the fitted curve at half-maximal effect
# Sequence of Glutaminase kidney isoform, mitochondrial (Homo sapiens) (O94925 whole entry, looked up, canonical isoform): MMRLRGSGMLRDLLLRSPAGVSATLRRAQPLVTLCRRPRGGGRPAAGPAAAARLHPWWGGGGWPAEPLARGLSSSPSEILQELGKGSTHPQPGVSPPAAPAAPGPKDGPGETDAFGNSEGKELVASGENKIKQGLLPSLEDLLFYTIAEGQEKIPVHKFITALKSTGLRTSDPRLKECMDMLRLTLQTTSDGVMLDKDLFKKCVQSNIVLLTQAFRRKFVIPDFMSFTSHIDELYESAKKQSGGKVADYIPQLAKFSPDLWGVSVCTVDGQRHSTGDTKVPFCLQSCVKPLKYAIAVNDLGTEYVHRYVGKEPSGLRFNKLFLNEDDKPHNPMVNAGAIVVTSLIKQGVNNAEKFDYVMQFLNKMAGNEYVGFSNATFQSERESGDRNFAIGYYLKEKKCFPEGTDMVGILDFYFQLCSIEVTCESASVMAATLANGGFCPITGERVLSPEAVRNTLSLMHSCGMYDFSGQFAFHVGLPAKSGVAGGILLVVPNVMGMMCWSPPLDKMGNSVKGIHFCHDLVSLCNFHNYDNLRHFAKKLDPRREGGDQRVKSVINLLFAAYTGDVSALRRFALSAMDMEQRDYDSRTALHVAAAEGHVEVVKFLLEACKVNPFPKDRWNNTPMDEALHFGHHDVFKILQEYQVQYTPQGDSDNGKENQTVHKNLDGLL
# Procedure, shortened: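 Glutamate formation by hKGA was monitored fluorometrically using coupled glutamate oxidase, HRP and Amplex Red. Substrate was added as 1 mM L-glutamine solution; incubation was 30 min at RT after an initial read.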
# [9] = qHTS of Trypanosoma Brucei Inhibitors: LOPAC Validation (AID 624147); details: purified enzyme assay, luminescence, 45 min; series mostly up to 57.5 µM
# Procedure, shortened: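 Luminescence from Kinase-Glo Plus, added after a 45-minute room-temperature reaction, served as the end-point read-out. The enzyme and substrate were preincubated with compound before ADP (130 uM final) initiated turnover. Concentration-effect curves came from normalized qHTS data.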
# [10] = molecular target: Glucagon-like peptide 1 receptor (Homo sapiens) (UniProt P43220); assay: qHTS of GLP-1 Receptor Agonists: LOPAC Validation (AID 624148); details: GLP-1R agonist cell assay; series mostly up to 46.1 µM;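 also: higher luminescence signal means agonism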
# Sequence of Glucagon-like peptide 1 receptor (Homo sapiens) (P43220 whole entry, looked up): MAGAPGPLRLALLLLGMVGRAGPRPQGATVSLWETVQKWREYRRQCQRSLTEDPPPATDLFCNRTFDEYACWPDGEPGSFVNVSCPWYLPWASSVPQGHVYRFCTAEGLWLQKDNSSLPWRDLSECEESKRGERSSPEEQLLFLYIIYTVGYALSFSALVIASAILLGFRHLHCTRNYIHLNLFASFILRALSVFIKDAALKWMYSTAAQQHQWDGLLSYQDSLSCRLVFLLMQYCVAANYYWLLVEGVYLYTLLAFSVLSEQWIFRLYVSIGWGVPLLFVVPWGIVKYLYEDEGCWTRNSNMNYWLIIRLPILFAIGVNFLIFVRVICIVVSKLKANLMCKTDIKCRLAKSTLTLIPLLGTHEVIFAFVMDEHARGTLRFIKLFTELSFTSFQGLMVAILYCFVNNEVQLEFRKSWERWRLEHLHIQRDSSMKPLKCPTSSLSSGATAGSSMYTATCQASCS
# Procedure, shortened: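 HEK293 cells stably co-expressing a cAMP-responsive luciferase reporter and a hypersensitive GLP-1R were plated 12 h at 37 °C and exposed to compounds for 4-6 hr at 37 °C, 5% CO2. Luminescence was read 12 min after adding detection reagent.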
# [11] = qHTS of Nrf2 Activators: LOPAC Validation (AID 624149); details: Nrf2/ARE reporter cell assay; series mostly up to 46.1 µM
# Procedure, shortened: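 AREc32 cells carrying an ARE-driven firefly luciferase were grown overnight in OPTI-MEM with 5% FBS, then exposed to compounds for 24 hr at 37 deg C. Luciferase signal was read after 30 min with Steady-Glo at RT.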
# [12] = HTS Assay for Allosteric Antagonists of the Human D2 Dopamine Receptor: Hit Validation in HTRF (AID 624455); details: Cells stably expressing D1 dopamine receptor, inhibition mode; series mostly up to 46.1 µM;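 also: stable D1 dopamine receptor cell line scored for blocking the D1 response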
# Procedure, shortened: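 Hits were examined in an HTRF assay using cells stably expressing the D1 dopamine receptor, scoring inhibition of the D1-mediated response. The preceding primary screen tracked calcium flux after an EC80 dopamine addition in force-coupled, inducible Hek293 Trex D2 cells.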
# [13] = S16 Schwann cell PMP22 intronic element beta-lactamase assay (AID 624044; calls by dose curve; also: nearly all actives have a fitted effect of over 15% in size); details: S16 rat Schwann cells, PMP22 element beta-lactamase FRET, 24 h; series mostly up to 38.3 µM
# Procedure, shortened: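 Rat S16 Schwann cells with beta-Lac driven by a PMP22 intronic element, compound-treated 24 h at 37 °C. LiveBLAzer FRET B/G read: 460 nm normalized to potassium clavulanate vs DMSO; 535 nm FRET as viability; concentration-effect curves classified.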
compound,measurement,setting,value
COc1ccc(C(c2ccc(OC)cc2)C(Cl)(Cl)Cl)cc1,max response,[1],-3.69% and 8.92%
same,max response,[2],-30.1% (inactive) and -25% (inactive)
same,activity change % (negative = inhibition),[3],0.506% (inactive) and -1.09% (inactive) and 26% (inactive)
same,Potency,[4],10 µM (active) and 22.4 µM (active)
same,Potency,[5],inactive
Nc1ccc(Sc2ccc(N)cc2)cc1,max response,[1],1.56% and -5.13%
same,max response,[2],1.16% (inactive) and 6.78% (inactive)
same,activity change % (negative = inhibition),[3],-2.35% (inactive) and -11.2% (inactive)
same,Potency,[4],inactive
COCCOCCO,max response,[1],3.81% and -4.43%
same,max response,[2],-11.3% (inactive) and -22% (inactive)
same,activity change % (negative = inhibition),[3],1.33% (inactive) and -16.2% (inactive)
same,Potency,[5],inactive
CC(C)(C)C(O)C(Oc1ccc(Cl)cc1)n1cncn1 (stereo unspecified),max response,[1],-12.3%
same,max response,[2],-0.566% (inactive)
same,activity change % (negative = inhibition),[3],-8.05% (inactive)
CCOCCOC(C)=O,max response,[1],-4.94%
same,max response,[2],11% (inactive)
same,activity change % (negative = inhibition),[3],9.89% (inactive)
same,Potency,[4],inactive
O=C(Nc1ccccc1-c1ccc(Cl)cc1)c1cccnc1Cl,max response,[1],-4.9%
same,max response,[2],-14.2% (inactive)
O=C(O)c1cc(Oc2ccc(C(F)(F)F)cc2Cl)ccc1[N+](=O)[O-],max response,[1],-4.23%
same,max response,[2],-9.38% (inactive)
same,activity change % (negative = inhibition),[3],-21.5% (inactive)
same,Potency,[5],inactive
O=C(O)COc1ccccc1,max response,[1],0.163%
same,max response,[2],-9.5% (inactive)
same,activity change % (negative = inhibition),[3],-9.48% (inactive)
same,Potency,[4],inactive
same,Potency,[5],inactive
same,Potency,[6],inactive
same,Potency,[7],inactive
c1ccc2occc2c1,activity change % (negative = inhibition),[3],-0.0158% (inactive) and 0.269% (inactive)
O=C1C(I)=CC(=C(c2cc(I)c(O)c(I)c2)c2ccccc2C(=O)O)C=C1I,Potency,[4],inactive
O=S(=O)(O)C(F)(F)C(F)(F)C(F)(F)C(F)(F)F,activity change % (negative = inhibition),[3],-13.9% (inactive)
CC(C)Oc1cccnc1N(C)C1CCN(Cc2ccccc2)CC1,Potency,[4],6.31 µM (active)
same,Potency,[8],inactive
same,outcome,[9],inactive
same,outcome,[10],inactive
same,outcome,[11],inactive
same,Potency,[12],inactive
CC(Cc1ccc(O)cc1)NCC(O)c1cc(O)cc(O)c1 (stereo unspecified),Potency,[4],inactive
same,Potency,[8],4.47 µM (active)
same,outcome,[9],inactive
same,outcome,[11],inactive
same,Potency,[12],inactive
Clc1ccc(C(c2ccc(Cl)cc2)n2cc[n+](CC(OCc3ccc(Cl)cc3Cl)c3ccc(Cl)cc3Cl)c2)cc1 (stereo unspecified),Potency,[4],11.2 µM (active)
CN1C2CCC1CC(OC(=O)c1cc(Cl)cc(Cl)c1)C2 (stereo unspecified),Potency,[4],3.55 µM (active)
same,Potency,[13],inactive
same,outcome,[9],inactive
same,outcome,[10],inactive
same,outcome,[11],inactive
same,Potency,[12],inactive
O=[N+]([O-])c1ccc([As](=O)(O)O)cc1,Potency,[4],inactive
same,Potency,[5],inactive
same,Potency,[6],inactive
same,Potency,[7],inactive
C[C@]12N[C@H](Cc3ccccc31)c1ccccc12,Potency,[4],inactive
same,Potency,[5],inactive
same,outcome,[9],inactive
same,outcome,[10],inactive
same,outcome,[11],inactive
same,Potency,[12],inactive
NC1=NC(=O)N2CC12 (stereo unspecified),Potency,[4],inactive
same,Potency,[6],inactive
same,Potency,[7],inactive
same,Potency,[13],inactive
O=[N+]([O-])c1c2ccccc2cc2ccccc12,activity change % (negative = inhibition),[3],0.364% (inactive)
same,Potency,[4],inactive
same,Potency,[5],inactive
Clc1cnc(Oc2ccc(Oc3ncc(Cl)cc3Cl)cc2)c(Cl)c1,max response,[1],-4.82%
same,max response,[2],-16.8% (inactive)
same,Potency,[4],inactive
same,Potency,[8],inactive
same,outcome,[9],inactive
same,outcome,[10],inactive
same,outcome,[11],inactive
same,Potency,[12],inactive
CCCCCCCCCCCCCCCC[N+](C)(C)C,max response,[1],-7.98%
same,max response,[2],-2.56% (inactive)
same,Potency,[4],inactive
same,Potency,[7],8.09 µM (active)
CCOP(=O)(NC(C)C)Oc1ccc(SC)c(C)c1 (stereo unspecified),max response,[1],1.81% and -9.53%
same,max response,[2],-12.2% (inactive) and -3.23% (inactive)
same,Potency,[4],inactive
C[N+](C)(C)CC(=O)O,Potency,[4],inactive
same,Potency,[5],inactive
O=[N+]([O-])/N=C1\NCCN1Cc1ccc(Cl)nc1,max response,[1],-10.6%
same,max response,[2],-0.806% (inactive)
same,Potency,[4],inactive
CCCCCCCCc1ccc(O)cc1,max response,[1],-5.97%
same,max response,[2],-17.2% (inactive)
same,Potency,[4],inactive
CC(C)NC(C)Cc1ccc(I)cc1 (stereo unspecified),Potency,[4],8.91 µM (active)
same,Potency,[5],inactive
same,Potency,[6],inactive
same,Potency,[7],inactive
same,Potency,[13],inactive
same,outcome,[9],inactive
same,outcome,[10],inactive
same,outcome,[11],inactive
same,Potency,[12],inactive
CC[C@@H]1C(=O)OC[C@@H]1Cc1cncn1C,Potency,[4],inactive
CN[C@@H](C)[C@H](O)c1ccccc1,Potency,[4],inactive
Brc1ccccc1-c1ccccc1,Potency,[4],28.2 µM (active)
CCCN(CCC)C1CCc2ccc(O)cc2C1 (stereo unspecified),Potency,[4],2.24 µM (active)
same,Potency,[8],inactive
same,outcome,[9],inactive
same,outcome,[10],inactive
same,outcome,[11],inactive
O=[N+]([O-])c1cc([N+](=O)[O-])c2ccccc2c1,max response,[1],-9.65%
same,max response,[2],12.9% (inactive)
same,activity change % (negative = inhibition),[3],-11.2% (inactive)
same,Potency,[5],inactive
CN[C@@H]1C[C@@H](c2ccc(Cl)c(Cl)c2)c2ccccc21,Potency,[4],12.6 µM (active)
same,Potency,[5],inactive
same,outcome,[9],inactive
same,outcome,[10],inactive
same,outcome,[11],inactive
same,Potency,[12],inactive
